How the values were obtained:
[1] = biological target: T1, Aspartate--tRNA(Asp/Asn) ligase (Mycobacterium tuberculosis (strain ATCC 25618 / H37Rv)) (UniProt P9WFW3); experiment: Assay for Asp RNA synthetase-1 from Mycobacterium tuberculosis; type: functional; parameters: scale not given: direction of the effect not stated beside the values; details: 30 µM; further: in the data most compounds retested in dose-response had high values
T1 sequence (whole entry): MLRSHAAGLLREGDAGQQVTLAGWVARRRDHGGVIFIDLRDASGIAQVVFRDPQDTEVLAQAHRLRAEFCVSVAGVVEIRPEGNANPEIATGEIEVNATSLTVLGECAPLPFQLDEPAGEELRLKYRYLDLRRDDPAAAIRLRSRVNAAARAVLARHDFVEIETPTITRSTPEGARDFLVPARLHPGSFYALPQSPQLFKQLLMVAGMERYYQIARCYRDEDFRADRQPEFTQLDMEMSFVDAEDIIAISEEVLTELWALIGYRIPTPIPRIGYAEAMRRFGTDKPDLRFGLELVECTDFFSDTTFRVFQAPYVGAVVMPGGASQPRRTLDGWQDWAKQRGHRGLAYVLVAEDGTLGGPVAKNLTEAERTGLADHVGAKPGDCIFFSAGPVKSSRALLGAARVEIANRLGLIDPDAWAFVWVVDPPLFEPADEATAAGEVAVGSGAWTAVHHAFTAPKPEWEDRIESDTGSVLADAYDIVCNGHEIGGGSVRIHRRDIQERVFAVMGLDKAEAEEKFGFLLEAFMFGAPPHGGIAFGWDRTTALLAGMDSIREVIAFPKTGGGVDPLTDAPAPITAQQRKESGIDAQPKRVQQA

[2] = biological target: Shiga toxin 2 (Escherichia coli O157:H7) (UniProt P09385+P09386); experiment: E. coli 0.157:H7 Shiga Toxin SOP - stx2 screening assay; type: functional; parameters: scale not given: direction of the effect not stated beside the values; details: 30 µM

Row | SMILES | Percent Effect [1] | Percent Effect [2]
1 | COc1ccc(C2CCCN2C(=O)c2cc3c([nH]c2=O)CCC3)cc1 (stereo not given) | 3.11% | -10%
2 | O=C(c1cccc(S(=O)(=O)NCCCc2ccco2)c1)N1CCOCC1 | 6.79% | -0.897%
3 | Cn1ccnc1CN1CCN(Cc2cc(C#N)ccc2F)CC1 | -5.71% | 17.6%
4 | CC(O)CN1CCN(C(=O)c2cc3ccccc3c(=O)[nH]2)CC1 (stereo not given) | 0.869% | -10.8%
5 | O=C(CO)N1CCc2onc(Cn3cccn3)c2C1 | -1.21% | 7.04%
6 | CN(CCCc1cnn(C)c1)C(=O)C1COc2ccccc2C1 (stereo not given) | 11.4% | -16.4%
7 | COCCOc1ccccc1C(=O)N1CCCCC1c1nccs1 (stereo not given) | 4.67% | -6.36%
8 | CN(C)C(=O)C1(CCCc2ccncc2)CCCN1 (stereo not given) | -0.998% | 11.3%
9 | Cn1cc(CC(=O)N2CCC(Nc3cccnn3)CC2)c2ccccc21 | 2.29% | -25.9%
10 | COCC(NC(=O)c1cnn(C)c1)c1cccc(C(F)(F)F)c1 (stereo not given) | -1.9% | -12.8%

From ChEMBL document CHEMBL3988442, “University of Dundee, Small-Polar-MMV Screening Library” (2021)
